Measured values reported in the supplement of paper PMC5407854, “Inhibitor of ppGalNAc-T3-mediated O-glycosylation blocks cancer cell invasiveness and lowers FGF23 levels” (eLife, 2017).
In all, about 1,700 compounds were measured (“T2 sensor activation Q score (MG/GFP ratio z-score vs DMSO controls)”: median about 0.3, highest 2% from about 1.9 on). The list comes from a sample in which the highest values are over-represented; it also holds similar structures and randomly drawn compounds.

System: ppGalNAc-T2 sensor
Assay: T2 sensor activation Q score (MG/GFP ratio z-score vs DMSO controls) (SD units); higher = more sensor activation (inhibition of ppGalNAc-T2 glycosylation)
Conditions: HEK293 sensor cells; 10 µM; 6 h
Protocol: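 Cells were treated with compound at 10 uM for 6 h, then MG/GFP ratio was read by flow cytometry (10,000 cells per well, duplicate wells). Q = (R - R_neg)/SD_neg relative to DMSO vehicle controls; the signal rises when the glycosyltransferase is inhibited.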

Row | Compound | T2 sensor activation Q score
1 | O=C1Cc2cccc(=O)c(O)c2C(=O)O1 | 0.1
2 | CC(=O)Nc1ccc(S(=O)(=O)N/N=c2/sc3ccccc3n2C)cc1N | -0.6
3 | CC(=NNC(N)=O)c1ccc(Cl)c(-n2cccc2)c1 | 0.6
4 | Oc1c(N=Nc2nn[nH]n2)ccc2ccccc12 | 3.6
5 | O=C(Nc1ccc(C2=NCCCN2)cc1)Nc1ccc(C2=NCCCN2)cc1 | -0.6
6 | Cc1nc(N)nc(Nc2ccc(C#N)cc2)c1Br | 2.35
7 | COc1ccc2c(c1)CCCN2C(N)=Nc1ccc(Cl)cc1 | 1.25
8 | Cc1cc(=O)n2[nH]c(-c3ccc(C(C)(C)C)cc3)cc2n1 | 0.15
9 | O=c1cccc2cc(O)c(O)c(O)c2c1O | 2.35
10 | N#C/C(=C\c1c[nH]c2ccccc12)C(N)=O | 0.8
11 | Nc1cc(N)nc(CS)n1 | 1.45
12 | CC(C)CCCCCCCCCCCCC(=O)NCC(=O)NC1C(C)OC(Nc2ncnc3nc[nH]c23)C(O)C1O (configuration not stated) | 8.6
13 | C#CC1(N2CCCCC2)CCCCC1 | 0.8
14 | NC(=O)c1nnsc1-c1ccc(-c2snnc2C(N)=O)cc1 | 1.7
15 | Nc1cc(Nc2ccc(Br)cc2)nc(N)n1 | 0.6
16 | Cc1cc(/C=C2\SC(=S)NC2=O)cc(C)c1O | 0.35
17 | Nc1nc(N)c2c(ccc3nccc32)[nH]1 | 1.3
18 | CCC1(CC)C(=O)NC(=S)N=C1N | 1.7
19 | CCOP(=O)(OCC)/C(C#N)=C/c1ccc(-c2ccc(F)cc2F)o1 | -0.9
20 | Nc1nnc(-c2cccnc2)s1 | 0.6
21 | COc1ccccc1/C=C(\C#N)C(=O)O | 1.4

Row | Compound | T2 sensor activation Q score
22 | O=C1CC(c2ccc(O)cc2)Oc2cc(O)cc(O)c21 (configuration not stated) | 0.75
23 | NC(=O)C1=C(N)c2ccccc2C1c1ccccc1 (configuration not stated) | 1.4
24 | Nc1ccccc1C(=O)Nc1ccc(Cl)cc1Cl | 0.45
25 | Cc1cc(=O)oc2cc(OS(C)(=O)=O)ccc12 | 1.2
26 | CCc1nc(N)nc(N)c1-c1ccc(N(C)Cc2ccccc2)c([N+](=O)[O-])c1 | -1.25
27 | NC(=O)c1ccccc1OCC(=O)Nc1ccc(Cl)c(Cl)c1 | 0.1
28 | CCOP(=O)(OCC)/C(C#N)=C/c1ccc([N+](=O)[O-])cc1 | 2.3
29 | Oc1ccc2ccccc2c1N=Nc1nccs1 | 0.9
30 | Oc1ccc2ccccc2c1N=Nc1ccc(F)cc1 | 0.05
31 | Cc1ccc(S(=O)(=O)NC(=O)Nc2nccs2)cc1 | -1.2
32 | O=C(Nc1ccc(Nc2ccccc2)cc1)Nc1ccccc1Cl | -1.35
33 | O=c1[nH]c(=S)c2ncn(-c3ccccc3)c2[nH]1 | -1.3
34 | O=C(c1ccccc1)C1N=NCC1c1ccc(Cl)cc1 (configuration not stated) | 0.05
35 | O=C1C2C3C=CC(CC3)C2S(=O)(=O)C2C3C=CC(CC3)C12 (configuration not stated) | 1.8
36 | CCC1=C[C@@H]2CN(C1)Cc1c([nH]c3ccccc13)[C@@](C(=O)OC)(c1cc3c(cc1OC)N(C)[C@H]1[C@@](O)(C(=O)OC)[C@H](OC(C)=O)[C@]4(CC)C=CCN5CC[C@]31[C@@H]54)C2 | 1.1
37 | c1ccc(-c2nc3ccccc3s2)nc1 | 0.6
38 | O=CN/C=C\c1cc(O)ccc1O | -0.3
39 | CC(C)(C)c1ccc(OC(=O)c2ccccc2)cc1 | 0.95
40 | c1ccc(NN(Cc2ccncc2)c2ccccc2)cc1 | 0.95
41 | CC(C)(C)CC(C)(C)N1CNC(=S)NC1 | 0.45
42 | NC(=O)c1ccccc1NC(=O)COc1ccc(Cl)cc1 | -0.45

Row | Compound | T2 sensor activation Q score
43 | N#CC(c1ccccc1)C(C/C(=N\O)c1ccccc1)c1ccccc1 (configuration not stated) | -0.8
44 | CCCCCC(=O)N1CCCCC1 | -1.85
45 | CCCCOc1ccc(Nc2cc(Cl)ccc2C(=O)O)cn1 | 1.2
46 | CCOP(=O)(OCC)/C(C#N)=C/c1c[nH]c2ccccc12 | -0.2
47 | COc1cc(-c2ccc(Nc3ccccc3C(=O)O)c(OC)c2)ccc1Nc1ccccc1C(=O)O | -0.5
48 | Cc1ccc(Nc2n[nH]c(=S)s2)cc1F | -0.95
49 | COc1cnc(SC)nc1Nc1ccc(C#N)cc1 | 1.65
50 | N#Cc1c(N)nc(N)nc1Nc1ccc(Br)cc1 | 1.15
51 | N#CCCCCN1CCCC1 | -0.65
52 | CC1(C)c2ccccc2-c2nc3ccccc3cc2C1O (configuration not stated) | -0.95
53 | CCOC(=O)CCCN(c1[nH]c(C)c(C)c1C#N)S(=O)(=O)c1ccc(C)cc1 | 1.05
54 | CN(C)c1ccc2c(c1)Sc1cc(N(C)C)ccc1N2C(=O)c1ccccc1 | 2.55
55 | CN(C)c1ccc(/C=C(\C#N)C(=O)c2ccccc2)cc1 | -0.3
56 | CCCCSc1cc(=O)[nH]c(N)n1 | 1.85
57 | Clc1ccc2nc3ccccc3cc2c1 | 1.3
58 | Cc1nccnc1Sc1ccccc1 | -0.2
59 | Cn1ncc2c(Sc3ccc(Cl)cc3)ncnc21 | 1.3
60 | CC[C@]1(O)C[C@H]2CN(CCc3c([nH]c4ccccc34)[C@@](C(=O)OC)(c3cc4c(cc3OC)N(C=O)[C@H]3[C@@](O)(C(=O)OC)[C@H](OC(C)=O)[C@]5(CC)C=CCN6CC[C@]43[C@@H]65)C2)C1 | 1.4
61 | NC(N)=N/N=C\c1c(Cl)cccc1Cl | 0.25
62 | O=S1(=O)CCC(N(N=Cc2ccco2)c2ccccc2)C1 (configuration not stated) | -0.2
